A number with no mark means an inactive call. For some of these results: Measured potencies and affinities stand elsewhere. The source made the active and inactive calls. Unless noted, no rule for the calls is given here.
How the values were obtained:
[1] = antimalarial activity against Dd2 strain (AID 2302;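 active = growth inhibition above 50% at the single 2 µM test dose, taken to imply half-maximal potency below 2 µM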;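 also: 0% = DMSO untreated growth and 100% = chloroquine plus artemisinin killed control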); conditions: P. falciparum Dd2 in RBCs, LDH growth readout, 72 h; at 2 µM; hits give high values
[2] = HepG2 cytotoxicity, primary screen, cytotoxicity control for P. falciparum antimalarial project, cell-based, ATP luminescence (AID 2303;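 active = inhibition above 50%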;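 also: 0% = DMSO wells and 100% = digitonin-killed cells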); conditions: HepG2 viability, 24-48 h, at 10 µM, hits give high values
[3] = biological target: L-lactate dehydrogenase (Plasmodium falciparum (isolate CDC / Honduras)) (UniProt Q27743); experiment: PfLDH activity inhibition – cell lysate, 3D7 strain, counter-screen for P. falciparum growth inhibition project (AID 2304);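 also: 0% = vehicle and 100% = reference inhibitor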; conditions: P. falciparum 3D7 crude extract, LDH APAD/NBT absorbance; at 2 µM; hits give high values
[4] = inhibition of 3D7 malaria parasite growth – strain 3D7 (AID 2306);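 also: 0% = DMSO wells and 100% = chloroquine plus artemisinin control wells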; conditions: P. falciparum 3D7 erythrocytic growth, LDH absorbance, 72 h; at 2 µM; hits give high values
[5] = biological target: Calcium-dependent protein kinase 1 (Plasmodium falciparum (isolate 3D7)) (UniProt P62344); experiment: PfCDPK1 kinase inhibitors, biochemical, TCAMS library (AID 1159585; cut-off not given, nearly all actives have IC50 up to about 0.98 µM;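 also: inhibitors leave more ATP so luminescence rises with inhibition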); conditions: recombinant PfCDPK1, Kinase-Glo ATP depletion luminescence
[6] = biological target: Plasmodium falciparum protein kinase 6 (PK6, PF3D7_1337100) (UniProt Q8IDW1); experiment: PfPK6 kinase inhibitors, biochemical, TCAMS library (AID 1159586); conditions: recombinant PfPK6, Kinase-Glo ATP depletion luminescence
[7] = biological target: Protein kinase 7 (PK7), Plasmodium falciparum 3D7 (PF3D7_0213400) (UniProt Q7YTF7); experiment: inhibition of Plasmodium PK7 catalytic activity – biochemical, TCAMS antimalarial set, Kinase-Glo luminescence (AID 1159587); conditions: recombinant PfPK7, Kinase-Glo ATP depletion luminescence
[8] = biological target: Calcium-dependent protein kinase 4 (Plasmodium falciparum (isolate 3D7)) (UniProt Q8IBS5); experiment: PfCDPK4 kinase inhibitors, biochemical, TCAMS library (AID 1159588; cut-off not given, nearly all actives have IC50 up to about 0.91 µM); conditions: recombinant PfCDPK4, Kinase-Glo ATP depletion luminescence
Sequence of Calcium-dependent protein kinase 4 (Plasmodium falciparum (isolate 3D7)) (Q8IBS5 whole entry, looked up): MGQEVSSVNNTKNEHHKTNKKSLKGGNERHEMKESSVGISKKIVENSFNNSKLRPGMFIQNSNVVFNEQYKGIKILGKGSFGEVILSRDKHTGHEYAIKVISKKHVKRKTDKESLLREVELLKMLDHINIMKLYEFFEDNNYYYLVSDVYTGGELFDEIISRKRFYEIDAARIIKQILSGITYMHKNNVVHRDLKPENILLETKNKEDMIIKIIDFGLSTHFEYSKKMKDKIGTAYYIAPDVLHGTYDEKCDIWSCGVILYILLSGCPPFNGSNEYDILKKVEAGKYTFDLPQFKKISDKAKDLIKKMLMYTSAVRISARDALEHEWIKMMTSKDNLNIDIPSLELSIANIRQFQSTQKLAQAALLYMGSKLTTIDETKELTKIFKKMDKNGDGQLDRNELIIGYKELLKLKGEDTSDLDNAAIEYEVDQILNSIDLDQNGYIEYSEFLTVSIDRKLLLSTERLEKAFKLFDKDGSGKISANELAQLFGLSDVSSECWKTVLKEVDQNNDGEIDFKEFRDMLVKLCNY

Sequence of Plasmodium falciparum protein kinase 6 (PK6, PF3D7_1337100) (Q8IDW1 1-305): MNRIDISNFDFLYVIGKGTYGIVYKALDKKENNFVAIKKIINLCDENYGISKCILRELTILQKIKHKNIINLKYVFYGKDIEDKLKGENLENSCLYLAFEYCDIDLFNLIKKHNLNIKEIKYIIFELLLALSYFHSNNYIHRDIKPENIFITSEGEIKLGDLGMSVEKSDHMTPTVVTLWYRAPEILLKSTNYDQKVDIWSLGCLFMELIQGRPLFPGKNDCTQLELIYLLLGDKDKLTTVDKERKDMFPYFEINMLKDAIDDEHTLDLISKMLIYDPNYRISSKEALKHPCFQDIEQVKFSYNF
Sequence of Protein kinase 7 (PK7), Plasmodium falciparum 3D7 (PF3D7_0213400) (Q7YTF7 1-343): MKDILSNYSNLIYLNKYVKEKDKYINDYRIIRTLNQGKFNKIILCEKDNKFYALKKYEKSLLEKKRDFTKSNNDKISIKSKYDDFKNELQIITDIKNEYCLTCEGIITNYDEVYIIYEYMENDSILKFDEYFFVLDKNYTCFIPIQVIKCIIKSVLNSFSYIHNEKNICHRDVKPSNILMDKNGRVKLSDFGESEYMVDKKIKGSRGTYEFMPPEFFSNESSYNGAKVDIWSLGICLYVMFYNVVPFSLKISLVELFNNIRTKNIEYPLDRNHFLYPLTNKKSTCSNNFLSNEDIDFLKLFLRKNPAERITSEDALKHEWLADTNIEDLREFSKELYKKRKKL
Sequence of Calcium-dependent protein kinase 1 (Plasmodium falciparum (isolate 3D7)) (P62344 whole entry, looked up): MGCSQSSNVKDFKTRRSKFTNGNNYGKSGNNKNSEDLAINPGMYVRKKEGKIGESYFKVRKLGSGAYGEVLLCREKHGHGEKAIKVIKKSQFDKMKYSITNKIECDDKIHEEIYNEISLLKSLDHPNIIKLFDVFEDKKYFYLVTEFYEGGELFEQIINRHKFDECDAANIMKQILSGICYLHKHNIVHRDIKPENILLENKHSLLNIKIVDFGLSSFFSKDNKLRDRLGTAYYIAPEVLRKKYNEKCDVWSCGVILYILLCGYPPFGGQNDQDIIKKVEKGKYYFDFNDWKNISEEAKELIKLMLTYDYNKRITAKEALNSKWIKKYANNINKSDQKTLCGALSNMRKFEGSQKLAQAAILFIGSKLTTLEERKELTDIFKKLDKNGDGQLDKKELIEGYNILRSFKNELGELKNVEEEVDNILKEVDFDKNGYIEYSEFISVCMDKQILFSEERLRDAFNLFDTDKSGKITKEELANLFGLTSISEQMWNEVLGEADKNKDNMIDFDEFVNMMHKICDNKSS
Sequence of L-lactate dehydrogenase (Plasmodium falciparum (isolate CDC / Honduras)) (Q27743 whole entry, looked up): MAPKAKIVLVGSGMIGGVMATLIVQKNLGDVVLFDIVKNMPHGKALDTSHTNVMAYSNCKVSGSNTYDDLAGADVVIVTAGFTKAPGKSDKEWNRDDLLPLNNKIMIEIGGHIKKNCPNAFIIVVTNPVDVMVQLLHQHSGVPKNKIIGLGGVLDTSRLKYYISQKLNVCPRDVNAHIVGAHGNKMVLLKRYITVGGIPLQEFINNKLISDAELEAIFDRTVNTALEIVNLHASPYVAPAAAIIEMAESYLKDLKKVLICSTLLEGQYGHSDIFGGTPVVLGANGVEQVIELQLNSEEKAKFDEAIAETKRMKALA

SMILES | growth inhibition [1] | inhibition [2] | inhibition [3] | growth inhibition [4] | outcome [5] | outcome [6] | outcome [7] | outcome [8]
COc1cccc(OC)c1OCCCOc1c(C)nc(N)nc1N | -1% | 31% | 0% | 97% (active) | inactive | inactive | inactive | inactive
Cc1ccc(F)cc1S(=O)(=O)Nc1ccc(CCN2CCC(N3CCCCC3)CC2)cc1 | 15% | 25% | -3% | 99% (active) | inactive | inactive | inactive | inactive
CCc1c[nH]c2c(N3CCCS3(=O)=O)cc(C(=O)N[C@@H](Cc3ccccc3)[C@H](O)CNC(C)(C)c3cccc(C(F)(F)F)c3)cc12 | 99% (active) | 20% | 2% | 97% (active) | inactive | inactive | inactive | inactive
CC12CCC(=O)N1C(C(=O)Nc1cccc(C(=O)Nc3cccc(C(F)(F)F)c3)c1)CS2 (stereo not given) | 89% (active) | 6% | -3% | 92% (active) | inactive | inactive | inactive | inactive
Cc1nc2c(c(C)nn2C(C)(C)C)c(C)c1CCC(=O)Nc1ccc(CN2CCCC2)cc1 | 5% | 1% | 0% | 89% (active) | inactive | inactive | inactive | inactive
CCOC(=O)c1ccc(N2CCN(CCCNC(=O)/C(=C/C=C/c3cc4cc(Cl)c(Cl)cc4[nH]3)OC)CC2)cc1 | 72% (active) | 39% | 4% | 93% (active) | inactive | inactive | inactive | inactive
CC1(C)N=C(N)N=C(N)N1OCCCNC(=O)c1ccc([N+](=O)[O-])cc1 | 97% (active) | 57% (active) | 2% | 92% (active) | inactive | inactive | inactive | inactive
Cc1cc(NCCC(=O)NCc2cccc(F)c2)nc(Nc2ccccc2)n1 | 15% | -4% | -3% | 94% (active) | inactive | inactive | inactive | inactive
O[C@@H](c1ccc2ccccc2c1)[C@@H]1CN(CCc2ccccc2)CC[C@@]1(O)c1ccccc1 | 96% (active) | 1% | 1% | 99% (active) | inactive | inactive | inactive | inactive
C[C@@H]1CN(c2cnn(Cc3cccc(NC(=O)Nc4ccc(F)cc4[N+](=O)[O-])c3)c(=O)c2Cl)C[C@H](C)N1 | 13% | 7% | 6% | 91% (active) | inactive | inactive | inactive | inactive
CCn1c(-c2cc(C)on2)nc2cnc(Oc3ccc(C(=O)N4CC(=O)N(C)C4C(C)(C)C)cc3)cc21 (stereo not given) | 57% (active) | 44% | 4% | 81% (active) | inactive | inactive | inactive | inactive
c1cncc(CN2CCN(Cc3ccc(-c4ccc(-c5nc6ccccc6[nH]5)s4)cc3)CC2)c1 | 34% | 32% | 6% | 97% (active) | inactive | inactive | inactive | inactive
Oc1ccc(CCCNc2nc(NCc3cccc4ccccc34)nc(N3CCCNCC3)n2)cc1 | 62% (active) | 98% (active) | -2% | 96% (active) | inactive | inactive | inactive | inactive
Cc1ccc2c(=O)cc(CCc3cccc(F)c3F)n(CC(=O)N(Cc3ccc(-c4ccc(C(F)(F)F)cc4)cc3)C3CCN(C(C)C)CC3)c2n1 | 49% | 58% (active) | -2% | 100% (active) | inactive | inactive | inactive | inactive
Cn1nc(C(F)(F)F)c(-c2ccc(F)cc2)c1NC(=O)Nc1ccc(F)cc1 | 99% (active) | 5% | -2% | 100% (active) | inactive | inactive | inactive | inactive
COc1ccc(-c2ccc(NC(=O)c3ccc(Cl)cc3)cc2)cc1CN(C)CCO | 43% | 43% | 0% | 92% (active) | inactive | inactive | inactive | inactive
COc1ccc(-c2cc(C(=O)Nc3ccc4nc(-c5ccccc5)[nH]c4c3)[nH]n2)cc1 | 78% (active) | 77% (active) | 3% | 90% (active) | inactive | inactive | inactive | inactive
O=C(/C=C/c1ccc(Cl)c(Cl)c1)NCCCCCN1CCN(C(=O)Nc2ccc(Cl)c(C(F)(F)F)c2)CC1 | -3% | 22% | 3% | 100% (active) | inactive | inactive | inactive | inactive
CCCCCN1CCCC1CNS(=O)(=O)c1ccc(C(=O)Nc2ccc(C(F)(F)F)cc2)cc1 (stereo not given) | -3% | 19% | -2% | 87% (active) | inactive | inactive | inactive | inactive
COc1cc(Cl)c(C)cc1-n1cc(C(=O)c2cc(Br)ccc2O)cc(C#N)c1=O | 35% | 3% | -3% | 95% (active) | inactive | inactive | inactive | inactive
